High-throughput results (PubChem)
ATXN viability = reduces viability in counter-screen for ATXN expression inhibitors | S2 cells (HEK-293 line with an ATXN2-luciferase reporter) viability, CellTiter-Fluor protease fluorescence, 24 h | Potency, µM (titrated, usually from 56.7 µM), actives largely listed as cytotoxic | 400,000 compounds, 0.49% hits | AID 651635; note: nearly all actives have a fitted effect of over 40% in size
Nrf2 block = Nrf2 pathway inhibition. A549 ARE-Fluc reporter, luciferase luminescence, 18-24 h. 360,000 compounds, 2.1% hits. Potency, µM (series often up to 46 µM), for inactives: top-dose activity change, negative = inhibition, hits mostly inhibitors. AID 504444; note: % is set by controls: 0 for no effect and ±100 for the full control effect; nearly all actives have a fitted effect of over 60% in size
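Concentration-response testing used A549 ARE_Fluc cells at 5000 cells/well. Following an 18-24 h compound incubation, viability was read by fluorescence (Ex 405/Em 525) and luciferase output by luminescence.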
A549 tox = kills or reduces viability of A549 cells in Nrf2 counter-screen. A549 ARE-Fluc cells, CellTiter-Fluor viability, 18-24 h. Potency, µM (doses to about 46 µM), without a hit: at the highest dose activity change, negative = cytotoxicity, actives largely listed as inhibitors. 390,000 compounds, 0.16% hits. AID 504648; note: % is set by controls: 0 for no effect and ±100 for the full control effect
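A549 ARE_Fluc cells in 5% FBS OPTI-MEM were exposed to compounds in concentration-response for 18-24 h at 37 deg C. Viability was read by CellTiter-Fluor fluorescence (Ex 405/Em 525) after 30 min, before the luciferase read.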
ATXN2 expr inh = ATXN2 expression inhibition | HEK-293 ATXN2-luciferase reporter, luminescence, 24 h | Potency, µM (highest dose often 57 µM), inactives show at the top dose activity change, negative = inhibition, hits mostly inhibitors | 360,000 compounds, 0.72% hits; note: % is set by controls: 0 for no effect and ±100 for the full control effect; nearly all actives have a fitted effect of over 55% in size
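ATXN2-luciferase reporter cells (luciferase flanked by upstream and downstream ATXN2 gene portions) were treated 24 h at 37 °C with compounds at up to 57 uM. SteadyGlo luminescence gave expression; GF-AFC fluorescence gave viability.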
TGFb SMAD3 inh = TGF-b pathway inhibition. Potency, µM (doses to about 46.1 µM), inactives show at the top dose activity, negative = inhibition, hits mostly inhibitors. AID 588855. 410,000 compounds, 1.2% hits. HepG2 CAGA-GFP TGF-b/SMAD3 reporter, GFP fluorescence, 18 h; TGF-beta stimulated, 500 pg/mL final; note: % is set by controls: 0 for no effect and ±100 for the full control effect; nearly all actives have a fitted effect of over 65% in size
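Smad-responsive CAGA-GFP expression was quantified in HEPG2 cells exposed to compounds and 500 pg/mL final TGF-beta for 18 h at 37 degrees C; unstimulated wells defined full inhibition.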
HepG2 viability = HepG2 cytotoxicity, counter-screen for TGF-b inhibitors; HepG2 CAGA-GFP viability, ATP luminescence, 18 h; Potency, µM (doses to about 46.1 µM), without a hit: top-dose activity change, negative = cytotoxicity, usual class: cytotoxic; 410,000 compounds, 0.76% hits; AID 588856
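HepG2 CAGA-GFP cells (1000/well, DMEM with 1% FBS) received compound, then TGF-beta at 500 pg/mL final, and were incubated 18 hours at 37 degrees C. Viability was read by CellTiter-Glo luminescence. Media-only wells were set as complete cell-killing and DMSO as no toxicity.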
* marks the source's active call; other numbers are inactive results; i = inactive; ? = inconclusive; · = no result shown; [ ] = another dose, or the depositor's remark. In the library only some 3.8% were active in any assay of this set; here they are far more common. Calls come from the whole dose curve; as a rule, active = well fitted curve in the direction sought with a large enough effect; inconclusive = small, poorly fitted or top-dose-only effect, or another doubt; inactive = no such curve, though single readings can be large; an effect the other way counts as inactive or inconclusive. Potency is the fitted concentration of half-maximal effect.

SMILES	ATXN viability	Nrf2 block	A549 tox	ATXN2 expr inh	TGFb SMAD3 inh	HepG2 viability
COc1cc(NC(=O)c2ccc(S(=O)(=O)N(C)c3ccccc3)cc2)cc(OC)c1	i	?	-14%	-16%	1%	-16%
CC(=O)c1ccccc1OCc1ccc(S(=O)(=O)Cc2ccccc2)cc1	?	21µM*	-5%	-31%	?	-14%
COc1ccc(OC)c(-c2nn(-c3ccccc3)cc2C(=O)N2CCc3ccccc3C2)c1	?	?	?	9%	-13%	1%
N#CCCN(C(=O)CSc1nc2nc(-c3cccs3)cc(C(F)(F)F)c2c(=O)[nH]1)c1ccccc1	i	21µM*	2%	-1%	16%	6%
CC1Cc2cc(S(=O)(=O)NCc3ccc(N(C)C)cc3)ccc2N1C(=O)C1CCC1 (centres undefined)	i	23µM*	-2%	?	?	-30%
Cc1ccc(N(C(=O)c2snc(C(N)=O)c2N)C(C(=O)NCCC(C)C)c2ccco2)cc1 (centres undefined)	i	23µM*	?	-3%	-30%	-2%
O=C(Nc1ccc(Cl)c(C(F)(F)F)c1)C1Cc2c(-c3ccccc3)ccnc2O1 (centres undefined)	?	·	·	-25%	14µM*	11µM*
CCOC(=O)c1c(NC(C)=O)sc2c(O)c(CN3CCN(CC)CC3)ccc12	?	17%	-15%	14%	?	11µM*
CCCc1c(C(=O)Nc2ccc(F)cc2F)cnn1-c1ccccc1	i	19%	0%	·	8%	2%
COc1ccc(NC(=O)C(C)N2c3cccc4cccc(c34)S2(=O)=O)cc1 (centres undefined)	i	·	18%	-7%	7%	-37%
COc1ccc(Br)cc1/C=C/C(=O)c1ccc(NC(C)=O)cc1	?	5.2µM*	8.2µM*	22µM*	?	16µM*
COc1ccc(C2C3C=CCC(c4ccccc4)C3C(=O)N2Cc2ccccc2)cc1Cl (centres undefined)	·	21µM*	?	·	?	-67%
CC(C)Cc1ccc(C(C)C(N)=NCCc2ccccc2)cc1 (centres undefined)	?	?	0%	?	?	18µM*
COc1cccc(C2NC(c3cccc(OC)c3O)C(C)C(=O)C2C)c1O (centres undefined)	i	·	-1%	?	23%	-7%
CCOc1cc(CNc2ccc(N(C)C)cc2)cc(Br)c1OCC(=O)NC(C)(C)C	i	?	?	-5%	?	-32%
CCn1c(=S)sc2c(=O)n(CC(=O)Nc3ccccc3C(F)(F)F)c(C)nc21	32µM*	17%	2%	·	1%	-13%
O=C(Nc1ccccc1)C1=C[C@@H](c2csc3ccccc23)C[C@@H](OCc2ccc(CO)cc2)O1	?	16µM*	-1%	?	-24%	-43%
COc1cccc(CNC(=O)CN(c2ccc(C(C)C)cc2)S(=O)(=O)c2c(C)n[nH]c2C)c1	?	?	1%	?	16µM*	-3%
Cc1nc2cc(NS(=O)(=O)c3cccc4cccnc34)ccc2s1	i	26µM*	1%	-14%	0%	-9%
CC(C)(C)n1ncc2c(=O)n(Cc3ccccc3CS(=O)(=O)c3ccccc3)cnc21	·	·	·	·	-9%	-27%
COc1cc(/C=C/C(=O)Nc2cccc(S(=O)(=O)N3CCOCC3)c2)ccc1OCC#N	i	15µM*	-9%	-33%	-5%	-18%
Cc1cc(NC(=O)c2cccn2-c2nnc(N3CCCCC3)s2)ccc1Br	·	?	-17%	·	8.9µM*	-52%
O=c1ccn(Cc2ccccc2)c2ccccc12	i	?	1%	0%	?	-12%
COC(=O)c1ccccc1COc1cccn2c(N(C)Cc3cccs3)c(C)nc12	i	·	·	18µM*	?	-41%
S=C1NCN(Cc2cccnc2)CN1	i	0%	1%	-22%	-4%	9%
SMILES	ATXN viability	Nrf2 block	A549 tox	ATXN2 expr inh	TGFb SMAD3 inh	HepG2 viability
COc1ccc(OC)c(NS(=O)(=O)c2c(C(=O)N3CCCCCC3)c(C)n(C)c2C)c1	i	2%	-11%	13%	5%	2%
CCOc1ccc(CCNC(=O)c2cc3sc(CC)cc3n2C)cc1OCC	·	18µM*	0%	·	?	-26%
NC(Cc1ccc(C(F)(F)F)cc1)c1csc(NC(=O)Nc2ccccc2)n1 (centres undefined)	·	·	·	?	?	16µM*
O=C(COC(=O)CCC(=O)c1ccc(F)cc1)Nc1cccc(S(=O)(=O)N2CCOCC2)c1	i	1%	-2%	-9%	-1%	-1%
CCOc1ccccc1NC(=O)CN(c1ccc(Cl)cc1)S(C)(=O)=O	i	-12%	3%	1%	-16%	9%
O=C(Nc1cccnc1)c1ccc(Cl)c(Cl)c1	i	15%	-8%	·	-7%	-37%
COc1ccc(/C=C(\C#N)C(=O)C(C)(C)n2cncn2)cc1	i	10%	8%	1%	17%	2%
CC(C)(C)[C@H](NC(=O)c1ccc(N)c(Cl)c1)C(=O)N1CCC[C@@H]1C(=O)N[C@H](C#N)CC(=O)O	·	·	·	-2%[5.55 µM]	·	·
